Bioassay records: PubChem BioAssay, National Center for Advancing Translational Sciences (NCATS)
Sampled rows, rich in hits. Any-hit rate of the full collection: about 8%.
HCV inhibitor = qHTS Assay for Inhibitors of Hepatitis C Virus (HCV) | Huh7.5.1 HCVcc-Cre infection, luciferase reporter, 44 h | Potency, µM (doses to about 41.8 µM), inactives show at the top dose activity change, negative = inhibition, actives largely listed as inhibitors | hit rate 3.4% among 340,000 | AID 651820, 2012; active means well fitted inhibition curve with a large enough effect; inconclusive means small, poorly fitted or top-dose-only effect, or another doubt; inactive means no such curve, though single readings can be large or run the other way; further: potency means the concentration at half of the fitted maximal effect; on the % scale 0 is the no-effect control and ±100 the full control effect
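Whole-lifecycle infectious HCVcc-Cre system; cells 1,000/well, compound then virus (~0.5 moi) added 4 h after plating, 44 h culture. Luciferase read 15 sec following 15 min substrate incubation, room temp.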
SARS PLpro yeast = qHTS of Yeast-based Assay for SARS-CoV PLP | S. cerevisiae expressing SARS-CoV PLpro, growth rescue | Potency, µM (highest dose often 32.9 µM), without a hit: at the top dose activity, positive = growth rescue, most hits filed as activators | hit rate 0.19% among 330,000 | AID 485353, 2010; calls by dose curve; further: potency means the concentration at half of the fitted maximal effect; 0% is about no effect; nearly all actives have a fitted effect of over 55% in size
Marburg entry inh = qHTS for inhibitors of binding or entry into cells for Marburg Virus; Marburg virus pseudotyped entry inhibition, cell reporter; hit rate 1.8% among 300,000; Potency, µM (doses to about 37.8 µM), without a hit: top-dose activity change, negative = inhibition, hits mostly inhibitors; calls by dose curve; tested in HEK293 cells; further: potency means the concentration at half of the fitted maximal effect; on the % scale 0 is the no-effect control and ±100 the full control effect
HCMV inh = qHTS Assay for inhibitors of the human cytomegalovirus (HCMV); hit rate 4.5% among 410,000; AID 1259415, 2018; HFF cells, HCMV-luciferase reporter, 72 h; active compounds read low; activity change, negative = inhibition, % at 57.5 µM; in the data active means activity change below about -60%; inconclusive means no clear call, values can overlap the other calls; inactive means above about -39%; further: on the % scale 0 is the no-effect control and ±100 the full control effect
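Human foreskin fibroblasts infected with luciferase-reporter HCMV at MOI 1 PFU/cell, compounds at two doses. Luciferase measured 72 h post infection; normalized to buffer-only basal and Salinomycin (10uM) controls.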
FMDV antiviral = High Throughput Screening for Foot and Mouth Disease Virus Antivirals | FMDV antiviral cell-based qHTS | hit rate 1.2% among 410,000 | Potency, µM (highest dose often 57.9 µM), inactives show at the top dose activity change, negative = inhibition, usual class: inhibitors; calls by dose curve; tested in HEK293T cells; further: read-out not given here; potency means the concentration at half of the fitted maximal effect; on the % scale 0 is the no-effect control and ±100 the full control effect; nearly all actives have a fitted effect of over 45% in size
LASV entry inh = qHTS for Inhibitors of binding or entry into cells for Lassa Virus. hit rate 1.2% among 300,000. AID 540256, 2011. Lassa virus pseudotype entry inhibition, cell reporter. Potency, µM (titrated, usually from 37.9 µM), for inactives: at the top dose activity change, negative = inhibition, usual class: inhibitors; calls by dose curve; tested in HEK293 cells; further: potency means the concentration at half of the fitted maximal effect; on the % scale 0 is the no-effect control and ±100 the full control effect; nearly all actives have a fitted effect of over 50% in size
An asterisk follows results filed as active; ? = inconclusive; . = not tested or not shown; ! = a repeat was not active; [ ] = another dose, or the depositor's remark.

SMILES	HCV inhibitor	SARS PLpro yeast	Marburg entry inh	HCMV inh	FMDV antiviral	LASV entry inh
O=C(NC1CCN(C(=O)N2c3ccccc3Sc3ccccc32)CC1)c1ccco1	?	-7%	?	?	-14%	?
COC(=O)c1cnc(Oc2ccc(NC(=O)NC(=O)c3c(OC)cccc3OC)cc2)cc1C(F)(F)F	-24%	-1%	1.6µM*	-98*	-27%	?
O=C(NCCc1ccccc1)N1c2ccccc2Sc2ccccc21	?	-27%	?	-11	28µM*	-5%
Cc1oc(-c2ccccc2Cl)nc1CSc1nc2c(c(=O)[nH]1)CCC2	1%[8.37 µM]	17%	26%	-15	22µM*	-2%
Cc1ccc(NC(=O)CN2C(=O)C(c3ccccc3)=NC2(C)C)cc1C	.	.	0%[46.1 µM]	39	-12%	17%[46.1 µM]
CCc1ccc(NC(=O)Cc2cn(C)c3ccccc23)cc1	15%	-17%	2%[46.1 µM]	41	53%	-7%
CCOC(=O)N1CCC(NC(=O)c2ccc3c(c2)N(Cc2ccc(Cl)cc2)C(=O)c2ccccc2S3(=O)=O)CC1	.	.	?	16	1%	-26%[46.1 µM]
CN(C(=O)c1cccc(NC(=O)Cc2ccc(NC(=O)C3CCCN(C(=O)CCc4ccccc4)C3)cc2)c1)C1CC1 (stereo not given)	-2%[8.37 µM]	.	.	10	?	.
CCOC(=O)c1cnc(NCc2ccccc2OC)c2ccccc12	.	.	.	-24	11%	6%[46.1 µM]
COc1ccc(-c2cnnn2-c2ccc(NC(=O)c3c(F)cccc3F)cc2)cc1	.	.	.	-28	-27%	?
Cc1ccccc1N=Nc1c(C)[nH]n(-c2ccccc2)c1=O	18%	0%	15%[46.1 µM]	.	20%	3%
Cc1cc(C)c2c(=N)c3ccccc3n(CCCCCCCCn3c4ccccc4c(=N)c4c(C)cc(C)nc43)c2n1	-25%	.	7.1µM*	-75*	0%	?
CCCNC(=O)c1ccc(COc2ccc(CCC)cc2OC)o1	?	-3%	0%[46.1 µM]	-62*	?	6.3µM*
Cc1noc(C)c1COc1ccccc1C(=O)NCCc1ccccc1	3.2µM*	3%	-11%	-16	-16%	8%
Cc1nnc(N2CCCC(C(=O)Nc3ccccc3C(F)(F)F)C2)c2nn(-c3ccccc3)c(C)c12 (stereo not given)	.	.	.	-37	-7%	3%[46.1 µM]
COc1cccc2cc(/C(=N/O)c3ccc(Br)cc3)oc12	-29%	0%	-29%	-66*	-19%	-22%
COc1ccc(NS(=O)(=O)c2cc(OC)ccc2NC(=O)c2cc(C)oc2C)cc1	4.5µM*	-4%	?	24	0%	-24%
COCCN1C(=O)NC(c2ccc(Br)cc2)C(C(C)=O)=C1C (stereo not given)	.	.	63%[14.2 µM]	.	.	.
CCc1cccc(NCc2ccccc2-c2nnc(-c3ccccc3Cl)o2)c1	.	.	19%[46.1 µM]	31	53%	?
O=C(Cn1c(=O)n(Cc2nc(-c3ccccc3)no2)c(=O)c2ccccc21)Nc1cccc(C(F)(F)F)c1	.	.	.	-7	20µM*	9%[46.1 µM]
Cc1ccc(C(=O)c2coc3ccc(O)c(Cl)c23)cc1	-10%	-9%[6.58 µM]	-1%	57	-14%	?
Cc1ccc(NC(=O)CCc2nc(-c3ccccc3F)no2)c(C)c1	.	.	18%[46.1 µM]	-12	0%	?
CCOC(=O)c1c(CSc2ccccc2)n(C)c2cc(Br)c(O)c(CN(C)C)c12	?	0%	?	-15	-26%	?
CCOC(=O)CCCNC(=O)N1CCc2nc(-c3ccc(OC)cc3C)c3c(c2C1)CO[C@@H](c1ccccc1)C3	.	.	-5%[14.2 µM]	.	.	.
CCOC(=O)COn1c(=O)c(-c2ccc(OC)cc2)[n+]([O-])c2ccccc21	18%	-1%	-1%[46.1 µM]	-61*	8%	?
SMILES	HCV inhibitor	SARS PLpro yeast	Marburg entry inh	HCMV inh	FMDV antiviral	LASV entry inh
Cc1nn(C(=O)c2ccccc2)c(C)c1S(=O)(=O)N1CCCCCC1	.	.	.	12	22%	14%[46.1 µM]
COc1ccccc1Nc1cc(C)nc2c(C)ccc([N+](=O)[O-])c12	?	1%	?	-67*	?	-5%
C1CCN(c2c3c(nc4nnnn24)CCCC3)CC1	-3%	-2%	23%	-64*	-23%	-13%
Brc1ccc2c(c1)C(OC1CN3CCC1CC3)c1ccccc1CS2 (stereo not given)	32µM*	7%	4µM*	-27	-11%	?
CC(C)(C)C(=O)N1CCN(c2ccnc3cc(Cl)ccc23)CC1	?	3%	.	-98*	?	.
Cc1cc(C)cc(NC(=O)C2CCN(S(=O)(=O)c3c(C)noc3/C=C/c3ccco3)CC2)c1	.	.	3%[46.1 µM]	-38	-25%	1%[46.1 µM]
COCCNC(=S)N/N=C(\C)CCc1ccc2c(c1)OCO2	-20%	3%	5%[46.1 µM]	-67*	-1%	-2%[46.1 µM]
Fc1ccc(/C=N/Nc2cc(N3CCOCC3)ncn2)cc1	-9%	5%	?	9	-2%	?
O=C(Nc1cccc(Cl)c1)c1ccc2c(=O)n3c(nc2c1)CCCCC3	8.9µM*	0%	?	-26	-38%	?
COc1ccc(-c2cc(=S)ss2)cc1	.	.	.	7	.	.
Cc1nc(C)c(C(=O)N/N=C/c2c[nH]c3ccccc23)s1	1%	1%	?	.	-2%	-15%
CCOc1ccc(-c2nc(N)ncc2Oc2cccc(OC)c2)c(O)c1	13µM*	0%	?	-11	?	?
CCOC(=O)N1CCc2c(sc(NC(=O)C3COc4ccccc4O3)c2C(N)=O)C1 (stereo not given)	16µM*	4%	.	-97*	40µM*	.
CCC(=O)c1ccc(OCC(O)CN(C)C2CCCCC2)cc1 (stereo not given)	?	-1%	?	25	0%	2%
COc1cc2c(cc1NC(=O)/C=C/c1cc(OC)c(OC)c(OC)c1)oc1ccccc12	8.9µM*	5%	8.9µM*	5	?	?
O=C(Nc1ccccn1)c1ccc2c(=O)n3c(nc2c1)CCCCC3	-15%	-1%	.	148	-19%	.
FC(F)(F)c1cccc(Sc2nc(-c3ccccc3)nnc2C(F)(F)F)c1	14%	5%	-6%	-5	?	?
O=C(c1ccc2c(c1)N(Cc1ccc(Cl)cc1)C(=O)c1ccccc1S2(=O)=O)N1CCN(c2ccccn2)CC1	.	.	-5%[46.1 µM]	-19	-24%	2%[46.1 µM]
Cc1nn(-c2ccccc2)c(C)c1/C=N/n1c(-c2ccccc2Br)n[nH]c1=S	-20%	0%	?	-19	-10%	13µM*
